Test results from PubChem BioAssay AID1159580 (chemical genetic matrix, 2015).
Where “and” joins values, the source holds several entries; their conditions need not be identical. Equal entries are not always repeated. The campaign covered roughly 5,500 compounds. About 2,000 (36%) were called active. Another 18% or so got no clear call; they are omitted. Cut-off read from the data, not from the text of the source: active = normalized growth mostly below about 0.91 (no sharp cut-off); inconclusive = no clear call, values can overlap the other calls; inactive = mostly above about 0.92. The list shows a part of the results.

Assay: chemical genetic growth profiling, strain panel (AID 1159580);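 note: tested at 20 µM; growth read once vehicle control cultures reached saturation at 30 °C; 1 = growth at the plate median or of vehicle wells; lower values mean less growth of the strain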
Settings: S. cerevisiae deletion strains, growth OD

Measured: normalized growth

COc1cc(Cc2cnc(N)nc2N)cc(OC)c1OC
inactive: locus YAL013W, strain DEP1, active compounds read low 1 and 1.03 | locus YAL021C, strain ccr4, active compounds read low 1.02 | locus YAL026C, strain drs2, active compounds read low 1.01 | locus YAL030W, strain snc1, active compounds read low 1.01 | locus YAL040C, strain CLN3, active compounds read low 0.987 | locus YBL061C, strain skt5, active compounds read low 1.01 | locus YBR009C, strain hhf1, active compounds read low 1.01 | locus YBR021W, strain FUR4, active compounds read low 0.977 | locus YBR023C, strain chs3, active compounds read low 1.01 | locus YBR171W, strain sec66, active compounds read low 1.02 | locus YBR229C, strain ROT2, active compounds read low 0.998 | locus YBR231C, strain swc5, active compounds read low 1.01 | locus YBR279W, strain paf1, active compounds read low 1.02 | locus YCL011C, strain gbp2, active compounds read low 1.02 | locus YCL016C, strain dcc1, active compounds read low 1.02 | locus YCL029C, strain bik1, active compounds read low 0.982 | locus YCL061C, strain MRC1 (second series), active compounds read low 0.992 | locus YCL069W, strain vba3, active compounds read low 1.02 | locus YCR088W, strain abp1, active compounds read low 1.02 | locus YDL005C, strain med2, active compounds read low 1.02 | locus YDL035C, strain GPR1, active compounds read low 1.03 | locus YDL040C, strain nat1, active compounds read low 1.01 | locus YDL074C, strain BRE1, active compounds read low 0.993 | locus YDL101C, strain DUN1, active compounds read low 0.99 | locus YDL134C, strain PPH21, active compounds read low 0.986 | locus YDL185W, strain tfp1, active compounds read low 0.987 | locus YDL192W, strain arf1, active compounds read low 0.99 | locus YDR001C, strain nth1, active compounds read low 1.01 | locus YDR069C, strain doa4, active compounds read low 1.03 | locus YDR101C, strain arx1, active compounds read low 0.986 | locus YDR137W, strain rgp1, active compounds read low 1.02 | locus YDR150W, strain NUM1, active compounds read low 1 | locus YDR159W, strain sac3, active compounds read low 0.977 | locus YDR162C, strain NBP2, active compounds read low 1 | locus YDR195W, strain ref2 1 | locus YDR297W, strain sur2, active compounds read low 1.01 | locus YDR318W, strain mcm21, active compounds read low 0.99 | locus YDR334W, strain swr1, active compounds read low 1.02 | locus YDR335W, strain msn5, active compounds read low 1.02 | locus YDR363W, strain ESC2, active compounds read low 0.991 | locus YDR388W, active compounds read low 0.987 | locus YDR392W, strain spt3, active compounds read low 0.984 | locus YDR502C, strain sam2, active compounds read low 0.998 | locus YEL003W, strain gim4, active compounds read low 1.02 | locus YEL037C, strain rad23, active compounds read low 1.01 | locus YEL061C, strain CIN8 (second series), active compounds read low 1.01 | locus YEL061C, strain CIN8, active compounds read low 0.997 | locus YER002W, strain NOP16, active compounds read low 0.968 | locus YER015W, strain faa2, active compounds read low 1.02 | locus YER016W, strain bim1, active compounds read low 1.01 | locus YER110C, active compounds read low 0.988 | locus YER111C, strain swi4, active compounds read low 1.03 | locus YER155C, strain BEM2 (second series), active compounds read low 0.991 | locus YER155C, strain BEM2, active compounds read low 0.989 | locus YER167W, strain BCK2, active compounds read low 1.01 | locus YFR010W, strain ubp6, active compounds read low 1.01 | locus YGL078C, strain dbp3, active compounds read low 0.992 | locus YGL086W, strain mad1, active compounds read low 1.01 | locus YGL167C, strain pmr1, active compounds read low 1.02 | locus YGL173C, strain kem1, active compounds read low 1.02 | locus YGL227W, strain vid30, active compounds read low 1.01 | locus YGL240W, strain doc1, active compounds read low 1.01 | locus YGL248W, strain PDE1, active compounds read low 1 | locus YGL253W, strain hxk2, active compounds read low 1.01 | locus YGR078C, strain PAC10, active compounds read low 1.01 | locus YGR135W, strain pre9, active compounds read low 0.985 | locus YGR229C, strain SMI1, active compounds read low 1.04 | locus YGR252W, strain gcn5, active compounds read low 1.07 | locus YHR013C, strain ard1, active compounds read low 1.01 | locus YHR027C, strain rpn1, active compounds read low 1.01 | locus YHR030C, strain SLT2, active compounds read low 0.999 and 0.966 | locus YHR079C, strain IRE1 (second series), active compounds read low 0.988 | locus YHR079C, strain IRE1, active compounds read low 0.979 | locus YHR094C, strain hxt1, active compounds read low 0.993 | locus YHR129C, strain ARP1, active compounds read low 0.991 | locus YHR142W, strain chs7, active compounds read low 1.03 | locus YHR200W, strain rpn10, active compounds read low 0.989 | locus YIL066C, strain RNR3, active compounds read low 1 | locus YIL073C, strain SPO22, active compounds read low 0.995 | locus YIL125W, strain kgd1, active compounds read low 1 | locus YIR030C, strain dcg1, active compounds read low 0.991 | locus YJL092W, strain hpr5, active compounds read low 1 | locus YJL095W, strain BCK1 (second series), active compounds read low 1.01 | locus YJL095W, strain BCK1, active compounds read low 0.988 and 0.98 | locus YJL115W, strain asf1, active compounds read low 1.02 | locus YJL129C, strain trk1, active compounds read low 1.01 | locus YJL134W, strain LCB3, active compounds read low 0.999 | locus YJL154C, strain vps35, active compounds read low 1.03 | locus YJL164C, strain tpk1, active compounds read low 1.01 | locus YJL166W, strain qcr8, active compounds read low 0.993 | locus YJL168C, strain set2, active compounds read low 0.993 | locus YJL187C, strain SWE1 (second series), active compounds read low 0.993 | locus YJL187C, strain SWE1, active compounds read low 1.02 | locus YJR043C, strain POL32, active compounds read low 1 | locus YJR066W, strain TOR1, active compounds read low 0.929
